The source of these data is PubChem BioAssay AID504333 (National Center for Advancing Translational Sciences (NCATS), 2011).

Out of some 360,000 compounds screened, about 16,000 (4.4%) were called active. Roughly 9% stayed inconclusive and do not appear here. Calls follow the shape of the dose curve; as a rule, active = well fitted inhibition curve with a large enough effect; inconclusive = small, poorly fitted or top-dose-only effect; inactive = no such curve, though single readings can be large or run the other way. Many of the other results were omitted from the sample, so actives are more common in it than they were.
% is scaled to controls: 0 for no effect and ±100 for the full control effect; potency is read from the fitted curve at half-maximal effect.

In the experiment the target is Bromodomain adjacent to zinc finger domain protein 2B (Homo sapiens) (UniProt Q9UIF8). The experiment is described as follows: qHTS Assay for Inhibitors of BAZ2B. Also: nearly all actives have a fitted effect of over 60% in size. The conditions noted are these: AlphaScreen BAZ2B-H3K14Ac peptide displacement; series mostly up to 114 µM; activity change, negative = inhibition: at the top concentration. The source says: BAZ2B (bromodomain adjacent to zinc finger domain, 2B) belongs to a family of ubiquitously expressed bromodomain containing proteins, which biological function has not yet been elucidated. […] The interaction of BAZ2B with ISWI mediated by the BAZ1 motif has recently been described. […] The protocol is based on the AlphaScreen (PerkinElmer) displacement assay developed by NCGC [5], but uses the peptide ligand Biot-H3K14Ac, a high affinity binding partner for BAZ2B, in an AlphaScreen format. Although AlphaScreen has significant advantages with its utility in a variety of epigenetic target assays, the primary screening data provided in this deposition should be used with caution due to the prevalence of screening artifacts. The top compound concentration tested was 110uM in this assay, which increases number of actives and potential artifacts. An AlphaScreen counterscreen is highly recommended to be run against any putative actives to eliminate non-specific artifacts. Alternatively, one can use other AlphaScreen assays in PubChem to filter out promiscuous hits. Eberharter, A. et al. ACF1 improves the effectiveness of nucleosome mobilization by ISWI through PHD-histone contacts. The EMBO journal 23, 4029-4039. 2004. PMID: 15457208 [2] Jones, M.H. et al. A novel family of bromodomain genes. Genomics 63, 40-45. 2000. PMID: 10662543 [3] Yasgar, et al. Compound Management for Quantitative High-Throughput Screening. JALA. 2008 Apr;13(2):79-89. PMID: 18496600 [4] Inglese, et al. Quantitative high-throughput screening: a titration-based approach that efficiently identifies biological activities in large chemical libraries. Proc Natl Acad Sci. 1;103(31):11473-8. 2006. PMID: 16864780 [5] Quinn et al. A chemiluminescence-based method for identification of histone lysine methyltransferase inhibitors. Mol Biosyst 6(5): 782-8. 2010. PMID: 20567762 [6] Baell,Holloway. New substructure filters for removal of pan assay interference compounds (PAINS) from screening libraries and for their exclusion in bioassays. J Med Chem. 53(7):2719-40. 2010. PMID: 20131845 NIH Molecular Libraries Probe Production Network [MLPCN] NIH Chemical Genomics Center [NCGC] Structural Genomics Consortium (SGC) NIH Grant: 5U54 MH084681-02
Sequence of Bromodomain adjacent to zinc finger domain protein 2B (Homo sapiens) (Q9UIF8 whole entry, looked up, the tested form may be a part): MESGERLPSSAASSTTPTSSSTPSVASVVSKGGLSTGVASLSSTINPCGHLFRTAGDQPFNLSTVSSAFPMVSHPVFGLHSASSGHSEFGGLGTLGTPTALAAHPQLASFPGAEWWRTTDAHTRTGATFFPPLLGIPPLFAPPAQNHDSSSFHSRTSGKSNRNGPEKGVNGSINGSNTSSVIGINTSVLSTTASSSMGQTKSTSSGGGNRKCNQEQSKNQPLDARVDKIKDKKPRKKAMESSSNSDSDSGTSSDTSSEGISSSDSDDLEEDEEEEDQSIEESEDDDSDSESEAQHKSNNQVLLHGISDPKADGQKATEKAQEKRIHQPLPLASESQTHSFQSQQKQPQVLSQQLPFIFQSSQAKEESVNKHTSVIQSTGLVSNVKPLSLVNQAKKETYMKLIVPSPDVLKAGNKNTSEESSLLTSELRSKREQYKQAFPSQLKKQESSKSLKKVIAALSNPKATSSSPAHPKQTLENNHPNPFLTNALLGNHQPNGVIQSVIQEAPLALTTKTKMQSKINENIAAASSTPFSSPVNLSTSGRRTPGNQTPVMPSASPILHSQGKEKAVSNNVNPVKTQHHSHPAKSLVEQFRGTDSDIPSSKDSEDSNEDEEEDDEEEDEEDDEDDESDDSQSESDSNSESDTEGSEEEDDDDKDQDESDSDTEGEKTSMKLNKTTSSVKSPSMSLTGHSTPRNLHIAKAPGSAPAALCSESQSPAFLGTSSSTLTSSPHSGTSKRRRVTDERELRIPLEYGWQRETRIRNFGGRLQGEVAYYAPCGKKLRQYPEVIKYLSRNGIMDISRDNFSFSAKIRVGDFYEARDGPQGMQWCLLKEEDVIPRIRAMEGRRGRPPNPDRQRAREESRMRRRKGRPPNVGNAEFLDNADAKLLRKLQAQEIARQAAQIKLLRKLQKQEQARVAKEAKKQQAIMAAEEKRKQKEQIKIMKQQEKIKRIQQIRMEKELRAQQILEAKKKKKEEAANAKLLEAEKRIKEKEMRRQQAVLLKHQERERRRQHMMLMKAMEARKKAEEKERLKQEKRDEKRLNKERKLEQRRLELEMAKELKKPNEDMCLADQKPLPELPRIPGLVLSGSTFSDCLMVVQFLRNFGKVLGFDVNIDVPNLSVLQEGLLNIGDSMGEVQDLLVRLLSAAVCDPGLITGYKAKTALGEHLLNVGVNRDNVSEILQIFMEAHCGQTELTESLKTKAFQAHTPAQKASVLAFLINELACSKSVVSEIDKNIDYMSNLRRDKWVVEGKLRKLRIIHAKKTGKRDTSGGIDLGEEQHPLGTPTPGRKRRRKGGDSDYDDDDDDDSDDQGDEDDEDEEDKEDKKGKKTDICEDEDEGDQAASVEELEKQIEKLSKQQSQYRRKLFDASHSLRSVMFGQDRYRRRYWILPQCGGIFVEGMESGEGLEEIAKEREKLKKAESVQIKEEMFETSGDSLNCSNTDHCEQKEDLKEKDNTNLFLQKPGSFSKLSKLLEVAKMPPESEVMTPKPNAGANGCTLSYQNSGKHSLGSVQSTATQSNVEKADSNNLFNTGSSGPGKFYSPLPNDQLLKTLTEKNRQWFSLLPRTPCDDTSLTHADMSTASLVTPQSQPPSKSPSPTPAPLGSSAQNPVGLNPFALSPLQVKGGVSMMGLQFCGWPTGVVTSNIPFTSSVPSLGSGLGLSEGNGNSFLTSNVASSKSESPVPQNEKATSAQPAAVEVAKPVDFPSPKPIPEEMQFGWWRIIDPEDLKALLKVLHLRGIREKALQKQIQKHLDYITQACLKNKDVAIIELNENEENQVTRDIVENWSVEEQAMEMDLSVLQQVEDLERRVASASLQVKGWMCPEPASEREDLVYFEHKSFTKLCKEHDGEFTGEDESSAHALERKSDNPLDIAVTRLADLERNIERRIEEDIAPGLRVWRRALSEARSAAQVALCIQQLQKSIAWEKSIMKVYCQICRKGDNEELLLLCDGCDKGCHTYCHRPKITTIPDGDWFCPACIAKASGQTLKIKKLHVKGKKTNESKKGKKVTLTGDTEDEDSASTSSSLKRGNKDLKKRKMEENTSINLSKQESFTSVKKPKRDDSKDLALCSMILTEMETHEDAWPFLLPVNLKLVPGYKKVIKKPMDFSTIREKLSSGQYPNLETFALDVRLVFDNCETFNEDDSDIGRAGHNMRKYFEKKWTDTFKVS
To each well of a 1,536w plate, 2ul of BAZ2B protein (final 50nM) and 1ul biotinylated histone peptide acetylated at Lys14 [b-H3(5-23)K14Ac] (final 50nM) were added in 1x PBS buffer, pH 7.4, containing 0.01% Tween-20, using a nanoliter dispenser. Formation of a protein-peptide complex proceeded at room temperature for 30 min. A Kalypsys pin-tool was employed to transfer 23 nL of library compound solution in DMSO to each well. Following a 30 min incubation of the protein-peptide complex with compounds at room temperature, a mixture of 40 ug/mL each streptavidin-coated donor and nickel chelate acceptor AlphaScreen beads (final 10 ug/mL) were added in a 1ul dispense for a final volume of 4ul. A brief centrifugation followed (1000rpm, 1 min) and were then incubated protected from the light for 20 min at room temperature. Plates were read on an EnVision multilabel plate reader using the 1,536 plate HTS AlphaScreen aperture (excitation time 80 ms, measurement time 240 ms).
On the technique in general: Quantitative high-throughput screening tests each substance at several concentrations.
With `CCN(CC)c1ccc(NC(=O)CN2CCN(CC(=O)Nc3ccc(Cl)cc3)CC2)cc1`, the Potency is 20 µM (active).

In the case of `Cn1c(SCC(=O)N2CCCc3ccccc32)ncc(C(=O)Nc2ccc(F)cc2)c1=O`, the “activity change, negative = inhibition” value is 1.92% (inactive).

With `O=C(CN1CCCCCC1)Nc1ccc(Br)cc1[N+](=O)[O-]`, the Potency is 15.8 µM (active).

Consider `O=C(NCC(c1ccc(Cl)cc1)N1CCOCC1)c1ccccc1F` (stereo unspecified), for which the “activity change, negative = inhibition” value was -29.4% (inactive).

For the compound `COC(=O)c1cc(C(=O)NC(C)C2CC3CCC2C3)cc([N+](=O)[O-])c1` (stereo unspecified), the “activity change, negative = inhibition” value is -28.5% (inactive).

Turning to `COc1cc(Cl)ccc1Nc1ncc(C(=O)N2CCN(c3ccccc3OC)CC2)c2ccccc12`, the “activity change, negative = inhibition” value was -3.95% (inactive).

Consider `CCOC(=O)c1c(-c2ccc(OC)cc2)oc2ccc(OCc3ccc(C(=O)OC)cc3)cc12`, for which the “activity change, negative = inhibition” value is 18.6% (inactive).

For the compound `Cc1ccc(-c2ccc(CCC(=O)O)n2-c2ccc(C(N)=O)cc2)cc1`, the “activity change, negative = inhibition” value was -20.2% (inactive).

Consider `CCOC(=O)Cn1c(=O)n(C2CCCCC2)c2nc(-c3cccc(OC)c3)nc(C(N)=O)c21`, for which the “activity change, negative = inhibition” value is -2.28% (inactive).

Consider `Cc1onc(-c2ccc(F)cc2F)c1C(=O)Nc1cccc(C(F)(F)F)c1`, for which the “activity change, negative = inhibition” value is -2.91% (inactive).

For the compound `CC(C)(C)NC(=O)COC(=O)c1cc(Cl)ccc1[N+](=O)[O-]`, the “activity change, negative = inhibition” value was -36.3% (inactive).

For the compound `CCOc1ccc(-n2c(O)c(/C=N/c3ccnn3Cc3ccncc3)c3ccccc3c2=O)cc1`, the “activity change, negative = inhibition” value was -19.4% (inactive).

With `O=C(NC1(C(F)(F)F)N=C(c2ccccc2)N(C2CCCCC2)C1=O)c1ccccc1F` (stereo unspecified), the “activity change, negative = inhibition” value was -14.1% (inactive).

On to `Cc1ccc(-c2cc(C(=O)Nc3nn[nH]n3)c3ccccc3n2)c(C)c1`, for which the “activity change, negative = inhibition” value was 7.22% (inactive).

As to `CCN(CC)c1ccc(NS(=O)(=O)c2cc(-c3cc(C)no3)ccc2C)c(C)c1`, the Potency was 11.2 µM (active).

For the compound `CCN1C(=S)N[C@@H](c2cccc(C(F)(F)F)c2)C(C(=O)OC)=C1C`, the Potency is 50.1 µM (active).

Consider `CCOc1cc(C(=O)O)ccc1OCCOc1ccccc1`, for which the “activity change, negative = inhibition” value was -16.1% (inactive).

As for `Cc1c(C)c(C)c2[nH]c(=S)[nH]c2c1C`, the “activity change, negative = inhibition” value is -9.72% (inactive).

Turning to `COc1cc(/C=C/C2=CC(C)(C)NC(=S)N2)cc(OC)c1OC`, the “activity change, negative = inhibition” value is -25.7% (inactive).

`CCNS(=O)(=O)c1ccc(NC(=O)CSc2nc(-c3ccco3)cc(C(F)(F)F)n2)cc1`: the “activity change, negative = inhibition” value was -15.5% (inactive).

Regarding `CSc1ccc(C2C(C(=O)Nc3ccccc3)=C(C)Nc3nc4ccccc4n32)cc1` (stereo unspecified), the “activity change, negative = inhibition” value is -18.3% (inactive).

For `CCOC(=O)c1csc(NC(=O)Nc2cccc(OC)c2)n1`, the “activity change, negative = inhibition” value was -4.77% (inactive).

As to `CCOc1ccc(NC(=O)C2CCN(S(=O)(=O)c3cc(-c4noc(C)n4)ccc3C)CC2)cc1`, the “activity change, negative = inhibition” value was 4.51% (inactive).

For `Cc1cc(OCC(=O)Nc2ncn[nH]2)c(C)c(C)c1Br`, the “activity change, negative = inhibition” value was 0.164% (inactive).

Turning to `COc1ccc(-c2nnc(SCC(=O)Nc3ccccc3C)o2)cc1OC`, the “activity change, negative = inhibition” value was -0.905% (inactive).

Turning to `Cc1[nH]c2c(C(=O)N3CCCC(CCC(=O)NCc4ccccc4F)C3)cccc2c1C` (stereo unspecified), the Potency was 70.8 µM (active).

With `COc1ccc(Cl)cc1NC(=O)CCS(=O)(=O)c1ccc(Br)cc1`, the Potency was 8.91 µM (active).

On to `COc1cc(CN2CCCN(C)CC2)c([N+](=O)[O-])cc1OC`, for which the “activity change, negative = inhibition” value was -9.5% (inactive).

On to `Cc1ccc(C)c(N2CCN(C(=O)Cn3ncc4c(=O)oc5ccc(C)cc5c43)CC2)c1`, for which the “activity change, negative = inhibition” value was -26% (inactive).

Consider `COc1ccc(/C=C/C2=CC(C)(C)NC(=S)N2)c(OC)c1`, for which the Potency was 39.8 µM (active).

As to `O=C(CSc1oc(-c2ccco2)nc1S(=O)(=O)c1ccccc1)c1ccc(Cl)cc1`, the “activity change, negative = inhibition” value is -11.8% (inactive).

Consider `Cc1ccc(C)n1-c1nnc(N2CCC(C(=O)NCc3ccccc3Cl)CC2)s1`, for which the “activity change, negative = inhibition” value is -14.5% (inactive).

Consider `CCCC(=O)Nc1cc2nn(-c3ccccc3)nc2cc1C`, for which the “activity change, negative = inhibition” value was 2.37% (inactive).

Turning to `COc1ccccc1-c1cc(C(F)(F)F)nc(S(=O)(=O)CCCC(=O)Nc2cc(C)ccc2O)n1`, the “activity change, negative = inhibition” value is -3.61% (inactive).

In the case of `Cc1ccc(N(C)C(=O)C2CCN(S(=O)(=O)c3ccc4c(c3)CCCN4C(=O)C3CCC3)CC2)cc1`, the “activity change, negative = inhibition” value was -3.01% (inactive).

For the compound `Cc1cc(NC(=O)c2cccc(Cl)c2)ccc1-c1cc2ccccc2oc1=O`, the “activity change, negative = inhibition” value is 5.75% (inactive).

For the compound `CN1C=CC=C/C1=C1\SC(=S)N(Cc2ccccc2)C1=O`, the Potency was 50.1 µM (active).

For the compound `CN(C(=O)COC(=O)c1cc(-c2ccco2)nc2ccccc12)C1CCS(=O)(=O)C1` (stereo unspecified), the Potency was 39.8 µM (active).

In the case of `COc1cc(C(=O)NCCS(=O)(=O)N2CCN(c3ccccc3)CC2)cc(OC)c1OC`, the “activity change, negative = inhibition” value was -20% (inactive).

On to `Cc1ccc(-c2cc(C(F)(F)F)c(C#N)c(SCC(=O)Nc3ccccc3)n2)cc1`, for which the “activity change, negative = inhibition” value is -16.3% (inactive).

Consider `O=C(NCc1ccccc1Cl)C1CCN(S(=O)(=O)c2cccc3nonc23)CC1`, for which the “activity change, negative = inhibition” value is -4.18% (inactive).

For `CSc1c(SCc2ccccc2)cnn(Cc2ccccc2)c1=O`, the “activity change, negative = inhibition” value was 12.4% (inactive).

For `COc1ccccc1Nc1nc(N)nc(CSC(=S)N2CCOCC2)n1`, the “activity change, negative = inhibition” value was -23.7% (inactive).

For the compound `COc1ccc(-c2nn(-c3ccccc3)cc2CN2CCCO2)c(F)c1`, the “activity change, negative = inhibition” value is -14.8% (inactive).

For `CCCn1c(=N)c(C(=O)NCc2ccccc2)cc2c(=O)n3cccc(C)c3nc21`, the “activity change, negative = inhibition” value is 10.7% (inactive).

`O=C(c1ccc2ccccc2n1)N1CCN(c2ccccc2Cl)CC1`: the Potency is 50.1 µM (active).

Turning to `Cc1ccc(Cl)cc1NC(=O)Cc1ccc(-n2c(C)nc3cccnc32)cc1`, the “activity change, negative = inhibition” value is -5.91% (inactive).

`CCc1nnc(NC(=O)CSc2nnc(Cc3ccccc3)n2-c2ccc(OC)cc2)s1`: the “activity change, negative = inhibition” value is 8.5% (inactive).

Take `C/C(=N\N1CCN(Cc2ccc(C)cc2)CC1)c1ccco1`: the “activity change, negative = inhibition” value was -28.7% (inactive).

Take `O=C(CCC1N=C2c3ccccc3N=C(SCc3ccccc3F)N2C1=O)NCCc1ccccc1` (stereo unspecified): the “activity change, negative = inhibition” value is -13.3% (inactive).

In the case of `COc1ccccc1-c1nc(C(F)(F)F)c(OC)o1`, the “activity change, negative = inhibition” value was 14.6% (inactive).
